In publication PMC5540273 (PLoS ONE, 2017):

How the values were obtained:
Details in all cases: concentration: 1 μM, replicates: in singlicate; n = 1
[1] = test system: CDKL5
[2] = test system: CHEK1
[3] = test system: CHEK2
[4] = test system: CIT
[5] = test system: CLK1
[6] = test system: CLK2
[7] = test system: CLK3
[8] = test system: CLK4
[9] = test system: CSF1R-autoinhibited
[10] = test system: CSF1R
[11] = test system: CSK
[12] = test system: CSNK1A1L
[13] = test system: CSNK1A1
[14] = test system: CSNK1D
[15] = test system: CSNK1E
[16] = test system: CSNK1G1
[17] = test system: CSNK1G2
[18] = test system: CSNK1G3
[19] = test system: CSNK2A1
[20] = test system: CSNK2A2
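Also: KINOMEscan kinase panel screen.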

Structure (SMILES) | %Inh [1] [%] | %Inh [2] [%] | %Inh [3] [%] | %Inh [4] [%] | %Inh [5] [%] | %Inh [6] [%] | %Inh [7] [%] | %Inh [8] [%] | %Inh [9] [%] | %Inh [10] [%] | %Inh [11] [%] | %Inh [12] [%] | %Inh [13] [%] | %Inh [14] [%] | %Inh [15] [%] | %Inh [16] [%] | %Inh [17] [%] | %Inh [18] [%] | %Inh [19] [%] | %Inh [20] [%]
O=c1cc(N2CCOCC2)nc2n(Cc3cccc(Cl)c3Cl)c3ccccc3n12 [GSK2299009] | 7 | 3 | 0 | 21 | 27 | 2 | 1 | 8 | 0 | 28 | 21 | 11 | 0 | 19 | 41 | 8 | 0 | 17 | 11 | 31
c1ccc(-c2ccnc3[nH]ccc23)cc1 [SB-693578] | 9 | 12 | 0 | 3 | 12 | 8 | 29 | 5 | 47 | 8 | 0 | 20 | 0 | 1 | 42 | 90.3 | 0 | 5 | 0 | 0
Nc1ncnc2occ(-c3ccc4c(c3)CCN4C(=O)Cc3cc(F)ccc3F)c12 [GSK2645446] | 0 | 0 | 21 | 0 | 27 | 0 | 0 | 0 | 0 | 17 | 0 | 1 | 1 | 0 | 30 | 4 | 0 | 38 | 0 | 11
COc1ccc(Nc2nccc(N3CCC(NC(=O)c4cc5ccccc5s4)C3)n2)cc1 (stereo not shown) [GSK1379738] | 0 | 100 | 0 | 0 | 24 | 7 | 4 | 0 | 0 | 19 | 2 | 2 | 0 | 9 | 34 | 0 | 0 | 17 | 5 | 0
Cc1ccc(-c2nc(Nc3ccncc3)c3ccccc3n2)s1 [GSK189015] | 14 | 22 | 0 | 42 | 35 | 0 | 0 | 28 | 0 | 4 | 0 | 13 | 24 | 33 | 22 | 14 | 12 | 35 | 27 | 30
CC[C@@H]1CO[C@H](C(=O)Nc2ccccc2)CN1c1cc(-c2ccc3c(N)n[nH]c3c2)nc(NC)n1 [GSK2376236] | 0 | 2 | 29 | 98.5 | 37 | 0 | 7 | 0 | 0 | 12 | 0 | 4 | 0 | 39 | 42 | 7 | 31 | 39 | 12 | 10
COc1ccc(Nc2nccc(NCCNC(=O)Nc3cc(C)ccc3C)n2)cc1 [GSK1379899] | 5 | 5 | 86 | 7 | 23 | 0 | 6 | 57 | 0 | 0 | 0 | 1 | 0 | 4 | 22 | 0 | 0 | 15 | 1 | 0
FC(F)(F)c1ccccc1-c1cc(-c2c[nH]nc2-c2ccccn2)ccn1 [GW679396] | 0 | 99.9 | 0 | 41 | 8 | 1 | 0 | 21 | 0 | 0 | 0 | 3 | 0 | 36 | 23 | 16 | 0 | 24 | 7 | 17
O=C(Nc1n[nH]c2cc(-c3ccsc3)ccc12)C1CC1 [SB-732932] | 17 | 0 | 0 | 0 | 2 | 21 | 0 | 7 | 16 | 16 | 0 | 17 | 0 | 0 | 0 | 24 | 0 | 0 | 29 | 52
Fc1ccc(-c2nc[nH]c2-c2ccncc2)cc1 [SB-217360] | 2 | 0 | 16 | 93.7 | 5 | 10 | 10 | 0 | 0 | 0 | 6 | 24 | 93.3 | 91.9 | 97.7 | 5 | 0 | 5 | 0 | 0
CNC(=O)c1ccc(C)c(-n2c(C)cc(OCc3ccc(F)cc3F)c(Br)c2=O)c1 | 0 | 0 | 0 | 0 | 11 | 0 | 0 | 0 | 0 | 0 | 0 | 0 | 4 | 0 | 6 | 0 | 0 | 25 | 0 | 0
Cc1c(Cn2c(C)c(C)n3c(=O)cc(N4CCOCC4)nc23)cccc1C(F)(F)F [GSK2328680] | 0 | 0 | 8 | 19 | 22 | 0 | 6 | 21 | 14 | 0 | 0 | 10 | 0 | 24 | 20 | 0 | 0 | 21 | 2 | 5
Cc1ccc(NC(=O)c2ccc(Cl)cc2)cc1-c1ccc(C(=O)Nc2ccncc2)cc1 [GSK1398467] | 0 | 16 | 0 | 69 | 3 | 100 | 0 | 15 | 0 | 97.1 | 0 | 14 | 0 | 18 | 11 | 8 | 9 | 22 | 0 | 0
COC(=O)C(NC(=O)NC1CCN(c2ccnc(Nc3ccc(F)cc3)n2)C1)c1ccccc1 (stereo not shown) [GSK1379712] | 3 | 3 | 37 | 0 | 9 | 0 | 0 | 0 | 34 | 5 | 0 | 3 | 0 | 92 | 19 | 5 | 1 | 25 | 3 | 0
COc1cc2ncnc(Nc3cccc(Br)c3)c2cc1OC.Cl [GI230329] | 0 | 0 | 54 | 53 | 31 | 0 | 0 | 15 | 44 | 4 | 0 | 10 | 0 | 0 | 31 | 12 | 0 | 26 | 8 | 0
COc1ccc(Nc2nccc(N3CCC(NC(=O)C(C)c4ccc(Cl)cc4)C3)n2)cc1 (stereo not shown) [GSK1379735] | 9 | 26 | 0 | 26 | 16 | 13 | 0 | 8 | 8 | 27 | 0 | 1 | 10 | 0 | 11 | 0 | 0 | 23 | 12 | 14

Structure (SMILES) | %Inh [1] [%] | %Inh [2] [%] | %Inh [3] [%] | %Inh [4] [%] | %Inh [5] [%] | %Inh [6] [%] | %Inh [7] [%] | %Inh [8] [%] | %Inh [9] [%] | %Inh [10] [%] | %Inh [11] [%] | %Inh [12] [%] | %Inh [13] [%] | %Inh [14] [%] | %Inh [15] [%] | %Inh [16] [%] | %Inh [17] [%] | %Inh [18] [%] | %Inh [19] [%] | %Inh [20] [%]
CCn1c(-c2ccccc2)nc2cnccc21 [SB-733416] | 4 | 29 | 0 | 23 | 17 | 0 | 0 | 3 | 0 | 13 | 0 | 11 | 0 | 2 | 24 | 0 | 0 | 11 | 0 | 1
Cc1cccc2c(-c3ccncn3)c(-c3ccc(F)cc3)nn12 [GW515532] | 0 | 5 | 0 | 82 | 99.9 | 0 | 100 | 22 | 0 | 0 | 0 | 0 | 50 | 81 | 100 | 14 | 0 | 99.9 | 1 | 0
COc1ccc(CSc2nnc(-c3ccc4nccn4c3)o2)cc1C(F)(F)F | 16 | 23 | 17 | 14 | 97.1 | 91.9 | 12 | 90.3 | 6 | 17 | 0 | 0 | 18 | 0 | 0 | 15 | 0 | 0 | 0 | 21
Cc1c(Cn2c3ccccc3n3c(=O)cc(N4CCOCC4)nc23)cccc1C(F)(F)F [GSK2306394] | 0 | 12 | 0 | 30 | 18 | 11 | 0 | 20 | 0 | 0 | 0 | 0 | 19 | 10 | 12 | 9 | 43 | 17 | 6 | 14
Cc1cnc(N)c(/C=C/c2cncc(C(=O)NCCc3ccc(Cl)cc3Cl)c2)c1.Cl [GSK190937] | 9 | 0 | 26 | 31 | 38 | 48 | 0 | 57 | 6 | 25 | 0 | 0 | 0 | 34 | 20 | 24 | 2 | 3 | 0 | 0
CNCc1ccc2nc(NC(=O)c3ccc(C(C)(C)C)cc3)cn2c1 | 23 | 5 | 0 | 0 | 87 | 22 | 0 | 3 | 2 | 42 | 0 | 0 | 2 | 11 | 3 | 9 | 0 | 87 | 42 | 4
O=c1cc(N2CCOCC2)nc2n(Cc3ccccc3F)ccn12 [GSK2297428] | 0 | 9 | 0 | 18 | 36 | 0 | 22 | 54 | 7 | 0 | 0 | 0 | 28 | 25 | 33 | 9 | 0 | 28 | 0 | 0
COc1ccc(Nc2nccc(N3CCC(NC(=O)C(C)c4ccc(Cl)cc4)CC3)n2)cc1 (stereo not shown) [GSK1379812] | 100 | 0 | 0 | 9 | 13 | 11 | 0 | 9 | 0 | 0 | 0 | 0 | 0 | 18 | 35 | 7 | 0 | 19 | 0 | 21
COc1cccc(CNC(=O)NC2CCN(c3ccnc(Nc4ccc(F)cc4)n3)C2)c1 (stereo not shown) [GSK1379723] | 6 | 5 | 0 | 19 | 19 | 0 | 0 | 8 | 10 | 2 | 0 | 21 | 19 | 4 | 11 | 0 | 0 | 16 | 0 | 2
O=C(Nc1n[nH]c2nc(-c3cccs3)c(Br)cc12)C1CCCC1 [SB-743341] | 0 | 9 | 9 | 4 | 0 | 18 | 31 | 12 | 0 | 18 | 9 | 13 | 27 | 0 | 0 | 0 | 0 | 0 | 10 | 17
CC(=O)c1c(C)c2cnc(Nc3ccc(N4CCNCC4)cn3)nc2n(C2CCCC2)c1=O | 0 | 0 | 16 | 3 | 23 | 0 | 100 | 13 | 7 | 7 | 0 | 0 | 24 | 8 | 99.9 | 0 | 0 | 0 | 0 | 13
CCn1c(-c2c(N)noc2C)nc2cnccc21 [SB-737856] | 0 | 0 | 0 | 22 | 26 | 0 | 0 | 13 | 0 | 14 | 0 | 18 | 0 | 13 | 11 | 8 | 0 | 9 | 0 | 0
O=C(Nc1n[nH]c2nc(-c3ccco3)c(Br)cc12)C1CCN(Cc2ccccc2)C1.O=C(O)[C@H](O)[C@@H](O)C(=O)O (stereo not shown) [SB-742034] | 85 | 16 | 0 | 0 | 0 | 0 | 0 | 7 | 0 | 10 | 11 | 8 | 21 | 28 | 0 | 4 | 32 | 0 | 22 | 37
O=C(Nc1n[nH]c2nc(-c3cccs3)c(Br)cc12)C1CC1 [SB-735297] | 0 | 0 | 0 | 0 | 11 | 0 | 0 | 0 | 0 | 0 | 12 | 6 | 0 | 0 | 0 | 0 | 0 | 17 | 26 | 51
Fc1ccc(-c2nn3cccc(F)c3c2-c2ccncc2)cc1 [GW475620] | 0 | 0 | 0 | 96.3 | 22 | 0 | 6 | 26 | 0 | 0 | 0 | 30 | 69 | 94 | 96.2 | 16 | 2 | 24 | 11 | 9
CC(C)c1ccc(O)cc1Nc1ccnc2ccc(C(F)(F)F)cc12 [GW482059] | 0 | 14 | 0 | 25 | 14 | 4 | 0 | 32 | 0 | 0 | 0 | 11 | 0 | 0 | 0 | 0 | 0 | 9 | 7 | 0
